# Measured values taken from PubChem BioAssay AID651568 (National Center for Advancing Translational Sciences (NCATS), 2012).
# Out of some 1,200 compounds screened, about 55 (5%) were called active. Not shown: some 15% with an inconclusive outcome. This is one part of a sample in which actives are shown more often than they occur. Calls follow the shape of the dose curve; as a rule, active = well fitted inhibition curve with a large enough effect; inconclusive = small, poorly fitted or top-dose-only effect; inactive = no such curve, though single readings can be large or run the other way.
# Assay: qHTS Assay to Find Inhibitors of Chronic Active B-Cell Receptor Signaling: Hit Validation in Renilla Reporter Assay; also: nearly all actives have a fitted effect of over 70% in size
# Conditions: TMD8 IkB-Renilla luciferase reporter, NF-kB signaling; series mostly up to 57.5 µM; activity change, negative = inhibition: at the top concentration
# Method in brief: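 Orthogonal secondary test of primary-screen hits in ABC-DLBCL cells carrying constitutively expressed IkB-Photinus and Renilla luciferase reporters, read by Dual-Glo luminescence; luciferases differ from the primary assay's click beetle enzymes, to exclude assay-specific artifacts.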
# % is scaled to controls: 0 for no effect and ±100 for the full control effect; potency is read from the fitted curve at half-maximal effect.
SMILES,"activity change, negative = inhibition",Potency
Cc1ccc(C)c(Cn2c(=O)n(-c3ccc(CC(=O)NCc4ccco4)cc3)c(=O)c3sccc32)c1,-11% (inactive),–
COc1ccc(S(=O)(=O)N2CCCCC2)cc1NS(=O)(=O)c1cc(Cl)ccc1Cl,32.2% (inactive),–
COc1ccccc1CNS(=O)(=O)c1ccc(-c2cc(C)no2)cc1,3.45% (inactive),–
CC1=CC(C)(C)N(S(=O)(=O)c2ccc(C)cc2)c2cc(C)ccc21,-7.09% (inactive),–
COC(=O)c1cnc(Oc2ccc(NC(=O)NC(=O)c3c(OC)cccc3OC)cc2)cc1C(F)(F)F,-0.497% (inactive),–
Cc1cccc(-n2c3nc(=O)[nH]c(=O)c-3cc3cc([N+](=O)[O-])ccc32)c1,–,26.9 µM (active)
CCOc1ccc(OCc2ccc(C(=O)N/N=C(\C)c3ccccn3)cc2)cc1,-3.8% (inactive),–
O=C(/C=C/c1ccccc1)c1ccc(NC2=NCCCS2)cc1,–,21.3 µM (active)
COc1ccc(/C=N/NC(=O)CCn2cnc(-c3ccccc3)c2-c2ccccc2)cc1OC,-24.2% (inactive),–
COc1ccc([C@H]2CC(=O)C=C(c3ccc(OC)cc3OC)C2)cc1,9.69% (inactive),–
CCOc1ccccc1C(=O)N1CCN(c2cccc(Cl)c2)CC1,-20.3% (inactive),–
CCc1ccc(CNC(=O)Cc2ccc(NC(=O)C3=C(C)OCCS3)cc2)cc1,0.25% (inactive),–
COC(=O)c1cc(C(=O)N2CCN(c3cccc(Cl)c3)CC2)cc([N+](=O)[O-])c1,-0.459% (inactive),–
Cc1nc(N2N=C(c3ccc(Cl)cc3)CC2c2ccco2)sc1C(=O)N(C)C (stereo not drawn),2.02% (inactive),–
O=C(COc1ccccc1-c1ccccc1)N/N=C/c1ccc2ccccc2c1,-0.205% (inactive),–
O=C(Oc1c(Cl)cc(Cl)c2cccnc12)c1ccco1,–,12 µM (active)
COc1ccc(C2CC(c3ccc(OC)c(OC)c3)=NN2C(=O)c2ccccc2)cc1 (stereo not drawn),-1.47% (inactive),–
COc1ccc(-c2sc3cc(OC)c(OC)cc3c2C#CC(C)(C)O)cc1,6.22% (inactive),–
CC1CCc2c(sc(NC(=O)CSc3nc(N)cc(=O)[nH]3)c2C(N)=O)C1 (stereo not drawn),-9.45% (inactive),–
CC[C@@H](C)[C@H](NC(=O)CCc1c(C)c2cc3c4c(oc3c(C)c2oc1=O)CCCC4)C(=O)O,-26.6% (inactive),–
COc1cccc(/C=N/NC(=S)Nc2cccc(S(=O)(=O)N(C)C)c2)c1,17.9% (inactive),–
CC(=O)c1cc(C#N)c(SCCC(C)C)nc1C,-0.979% (inactive),–
COc1cccc(/C=C/C(=O)Nc2cc(S(=O)(=O)N3CCOCC3)ccc2OC)c1,1.3% (inactive),–
CCN(c1ccccc1)S(=O)(=O)c1ccc(C(=O)NNC(=O)c2ccccc2F)cc1,1.63% (inactive),–

SMILES,"activity change, negative = inhibition",Potency
CCOC(=O)C1=C(COC(=O)/C=C/c2ccc(O)c(OC)c2)NC(=O)NC1C (stereo not drawn),-15% (inactive),–
COC(=O)c1ccc(C)c(NS(=O)(=O)c2ccc(OC)cc2)c1,32.4% (inactive),–
CCOC(=O)C(C)N1C(=O)S/C(=C/c2ccc3c(c2)n(C)c(=O)n3C)C1=O (stereo not drawn),1.42% (inactive),–
Cc1cc(Cl)n2c(nc3ccccc32)c1C#N,–,1.9 µM (active)
CNC(=S)N/N=C(\C)c1ccc2c(c1)OCCO2,-1.41% (inactive),–
COc1ccc(Nc2cc3n(c(=O)n2)CCc2cc(OC)c(OC)cc2-3)c(C)c1,-11% (inactive),–
O=C(CCl)Nc1cccc(S(=O)(=O)NC2=NCCCCC2)c1,–,19 µM (active)
Cc1c(C(=O)N/N=C/c2ccc(Cl)cc2)[nH]c2ccc(Cl)cc12,-78.9% (inactive),–
COc1cc2sc(-c3ccc(S(C)(=O)=O)cc3)c(C#CCO)c2cc1OC,-5.66% (inactive),–
O=[N+]([O-])c1cc(/C=N/O)ccc1Sc1ccccc1,3.47% (inactive),–
COC(=O)[C@@H]1[C@@H](C#N)C2(c3ccccc3-c3ccccc32)N(c2ccc(Cl)cc2)N1C#N,–,4.78 µM (active)
Cc1ccc(C(=O)O)cc1NC(=S)NC(=O)C(c1ccccc1)c1ccccc1,-23% (inactive),–
COc1ccccc1/C=N/NC(=S)Nc1cccnc1,-2.9% (inactive),–
CCOC(=O)c1[nH]c(C)c(C(=O)OCC)c1C,-18.6% (inactive),–
COc1ccc(-c2c(-c3cc(OC)c(OC)c(OC)c3)noc2C)cn1,-20.2% (inactive),–
CCc1c(C)c(C#N)c2nc3ccccc3n2c1Cl,–,0.953 µM (active)
C=CCNC(=S)N/N=C/c1cn(C)c2ccccc12,6.14% (inactive),–
CCCc1nnc(NC(=S)Nc2ccccc2)s1,-2.24% (inactive),–
CC1=NN(C(N)=S)C(=O)C1N=Nc1cccc([N+](=O)[O-])c1 (stereo not drawn),-13.6% (inactive),–
O=C(/C=C/c1cccs1)c1cc(Br)ccc1OC(=O)N1CCOCC1,–,26.9 µM (active)
Cc1ccc2c(c1)C(=O)C(=O)N2CC1COc2ccccc2O1 (stereo not drawn),-20.1% (inactive),–
COc1ccc(/C=C/C(=O)c2cc(F)ccc2OC(=O)c2ccccc2OC)cc1OC,–,6.75 µM (active)
Cc1ccc(NS(=O)(=O)c2ccc(-c3cnc(C4CC4)o3)cc2)c(C)c1,5.35% (inactive),–
Cc1c(C(=O)Oc2cccc3cccnc23)oc2ccccc12,-6% (inactive),–
